20 compounds from PubChem BioAssay (NCATS) can be followed below.

Assay [1] can be described thus: Drug repurposing screens with cells derived from glioblastoma tumor samples (AID 1345199). Further: nearly all actives have a fitted effect of over 40% in size. Further: potency means the concentration at half of the fitted maximal effect. On activity, negative = cell killing: on the % scale 0 is the no-effect control and ±100 the full control effect. The conditions noted are these: GBM patient neurospheres viability, ATP luminescence, 48 h. The method in brief:
(§1)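 Four patient lines of CD133+ GBM neurospheres were screened at several concentrations; hits were retested in those lines plus three slower-growing GBM lines, using 48-hour treatment and ATP-based viability.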

Assay [2] relates to astro (control astrocytes). Described as above. The conditions noted are these: viability, ATP luminescence, 48 h; series mostly up to 45.9 µM. The method in brief:
as §1

Assay [3] concerns the target Nuclear receptor subfamily 1 group I member 2 (Rattus norvegicus) (UniProt Q9R1A7). Description: qHTS assay for small molecule activators of the rat pregnane X receptor (rPXR) signaling pathway (AID 651751; call rule not given here; further: 0% is about no effect). To be noted: rPXR reporter cells, luciferase (One-Glo), 24 h. Background: qHTS replaces the single test concentration by a dilution series.
Assay [4] in a line: qHTS assay for small molecule activators of the human pregnane X receptor (PXR) signaling pathway (AID 720659; call rule not given here; further: 0% is about no effect). To be noted: DPX-2 HepG2 CYP3A4-luciferase, 24 h; series mostly up to 92.3 µM.
A short description of assay [5]: qHTS assay to identify inhibitors of the type 1 interferon - major histocompatibility complex class I in skeletal muscle: Counter screen cell viability and HiBit confirmation (AID 1347412). Further: on the % scale 0 is the no-effect control and ±100 the full control effect; nearly all actives have a fitted effect of over 60% in size. To be noted: iHSKM muscle cells + IFN-b, HiBiT or CellTiter-Glo, 24 h; Viability, at 45.9 µM (top of the series). The method in brief: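 After 24 h with human IFN-beta (4 ng/ml) and compound titrations (top 46 uM final, 1:3, 12 points), HLA-B HiBit myoblasts were lysed for either Nano-Glo HiBiT luminescence or CellTiter Glo viability on paired plates.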

Where [6] appears, read: at 20 µM (top of the series), tumour line C.
[7] abbreviates: at 21.2 µM (top of the series), tumour line B.
Where [8] appears, read: at 21.2 µM (top of the series), tumour line D.
[9] abbreviates: at 21.3 µM (top of the series), tumour line A.
[10] abbreviates: at 45.9 µM (top of the series), tumour line B.
Where [11] appears, read: at 45.9 µM (top of the series), tumour line D.
[12] abbreviates: at 46 µM (top of the series), tumour line A.
Where [13] appears, read: at 46.1 µM (top of the series), tumour line C.

Unmarked numbers belong to inactive results. Records with an inconclusive call do not appear. Activity calls are given as the source filed them. Unless noted, the call rests on the fitted dose curve; in most records, active means well fitted curve in the direction sought with a large enough effect; inconclusive means small, poorly fitted or top-dose-only effect, or another doubt; inactive means no such curve, though single readings can be large; an effect the other way counts as inactive or inconclusive.

Sequence of Nuclear receptor subfamily 1 group I member 2 (Rattus norvegicus) (Q9R1A7 whole entry, looked up): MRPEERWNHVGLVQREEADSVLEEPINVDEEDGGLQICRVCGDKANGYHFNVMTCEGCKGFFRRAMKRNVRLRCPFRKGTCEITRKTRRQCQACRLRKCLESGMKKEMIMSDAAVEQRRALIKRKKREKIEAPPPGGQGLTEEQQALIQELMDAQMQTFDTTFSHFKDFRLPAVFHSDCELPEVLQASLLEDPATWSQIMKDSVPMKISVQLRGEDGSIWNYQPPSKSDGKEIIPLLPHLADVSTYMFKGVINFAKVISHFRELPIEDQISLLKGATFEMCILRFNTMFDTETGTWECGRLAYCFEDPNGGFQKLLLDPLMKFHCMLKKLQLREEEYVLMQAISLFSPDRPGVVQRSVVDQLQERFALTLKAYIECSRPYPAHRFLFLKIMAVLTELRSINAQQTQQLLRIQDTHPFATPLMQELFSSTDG

With `NC(N)=NCCN1CCCCCCC1`, the activity, negative = cell killing in assay [1] (setting [6]) is -8.56%; in assay [1] (setting [7]), -5.86%; in assay [1] (setting [8]), 12.5%; in assay [1] (setting [9]) it was -16.2%. For the same compound, in assay [2], the call was inactive.
For `CN1C(=O)CC(c2ccccc2)C1=O` (centres undefined), the activity, negative = cell killing in assay [1] (setting [10]) was 3.75%; in assay [1] (setting [11]) it was 1.43%; in assay [1] (setting [12]), 1.73%; in assay [1] (setting [13]) it was -11.6%. Moreover, the compound was called inactive in assay [2].
Turning to `CCCC(O)C(CC)CO` (centres undefined), the activity, negative = cell killing in assay [1] (setting [10]) is -12.1%; in assay [1] (setting [11]), -1.2%; in assay [1] (setting [12]) it was -19.9%; in assay [1] (setting [13]), 1.39%. Besides, the result in assay [2] and in assay [4] was inactive. Also, the max response in assay [3] was 7.37%.
On to `NC(=O)N[C@@H](CCC(=O)O)C(=O)O`, for which the activity, negative = cell killing in assay [1] (setting [10]) was -6.35%; in assay [1] (setting [11]), -8.74%; in assay [1] (setting [12]) it was -22.8%; in assay [1] (setting [13]), -19.7%. Further, the compound was called inactive in assay [2].
Consider `CNCc1ccccc1`, for which the activity, negative = cell killing in assay [1] (setting [10]) was -13%; in assay [1] (setting [11]), -15.9%; in assay [1] (setting [12]), -19.4%; in assay [1] (setting [13]), -9.99%. In addition, the outcome in assay [2] was inactive.
Consider `NC(N)=NS(=O)(=O)c1ccc(N)cc1`, for which the activity, negative = cell killing in assay [1] (setting [6]) is 3.63%; in assay [1] (setting [7]), -6.02%; in assay [1] (setting [8]) it was 9.81%; in assay [1] (setting [9]), 6.37%. Further, in assay [2], the call was inactive.
In the same order, the values of `COc1ccccc1OCC(O)CO` (centres undefined) are 14.1%, -4.78%, -22.3%, -18.5% and “inactive”.
On to `Cn1c(=O)c2c(ncn2CCO)n(C)c1=O`, for which the activity, negative = cell killing in assay [1] (setting [10]) is -5.04%; in assay [1] (setting [11]) it was -0.441%; in assay [1] (setting [12]), -29%; in assay [1] (setting [13]) it was -21.7%. In addition, the compound was called inactive in assay [2].
As for `CC(C)(C)C(=O)OCOC(=O)[C@@H]1N2C(=O)[C@@H](NC(=O)[C@H](N)c3ccccc3)[C@H]2SC1(C)C`, the activity, negative = cell killing in assay [1] (setting [6]) was 0.2%; in assay [1] (setting [7]), -3.35%; in assay [1] (setting [8]), -17.5%; in assay [1] (setting [9]) it was -4.53%. Further, the outcome in assay [2] was inactive.
As for `C=CCSCC1Nc2cc(Cl)c(S(N)(=O)=O)cc2S(=O)(=O)N1` (centres undefined), the activity, negative = cell killing was -4.84% in assay [1] (setting [10]), -16.7% in assay [1] (setting [11]), -17.1% in assay [1] (setting [12]) and -16.4% in assay [1] (setting [13]). Further, the call in assay [2] was inactive.
In the case of `CC(=O)NCc1c(I)c(NC(C)=O)c(I)c(C(=O)O)c1I`, the activity, negative = cell killing was -9.68% in assay [1] (setting [10]), -11.6% in assay [1] (setting [11]), -20.1% in assay [1] (setting [12]) and -11.1% in assay [1] (setting [13]). The result in assay [2] was inactive.
In the same order, the values of `CCCCCC(C)N` (centres undefined) are -17%, -7.45%, -32%, -13.3% and “inactive”.
For `CC1CC(OC(=O)c2ccccc2O)CC(C)(C)C1` (centres undefined), the activity, negative = cell killing in assay [1] (setting [10]) is -18.3%; in assay [1] (setting [11]), -10.1%; in assay [1] (setting [12]), -28.9%; in assay [1] (setting [13]), 1.33%. In assay [2], the compound was called inactive. The max response in assay [3] was 5.1%.
Turning to `C[N+]1(C)CCCC(OC(=O)C(O)(c2ccccc2)c2ccccc2)C1` (centres undefined), the activity, negative = cell killing in assay [1] (setting [6]) is -3.92%; in assay [1] (setting [7]) it was -7.65%; in assay [1] (setting [8]), 4.26%; in assay [1] (setting [9]), -24.7%. Moreover, the compound was called inactive in assay [2].
With `CCCCOC(=O)c1ccc(N)cc1`, the activity, negative = cell killing in assay [1] (setting [11]) is -24.9%. Also, the Potency in assay [1] (tumour line A) is 11.2 µM (active); in assay [1] (tumour line B) it was 12.6 µM (active); in assay [1] (tumour line C), 16.4 µM (active). In addition, the outcome in assay [2] and in assay [5] was inactive. Moreover, the max response in assay [3] was 15.7%.
With `CC[N+](C)(CC)CCOC(=O)C1c2ccccc2Oc2ccccc21`, the activity, negative = cell killing in assay [1] (setting [10]) is -11.7%; in assay [1] (setting [11]) it was 10.5%; in assay [1] (setting [12]), -6.39%; in assay [1] (setting [13]), -9.49%. In assay [2], the call was inactive.
Regarding `O=C(O)[C@@H]1[C@H]2C[C@H]3c4[nH]c5ccccc5c4CCN3C[C@@H]2CC[C@@H]1O`, the activity, negative = cell killing in assay [1] (setting [6]) was -17%; in assay [1] (setting [7]), 2.22%; in assay [1] (setting [9]) it was -34.6%. In addition, the compound was called inactive in assay [2].
As to `C[N+](C)(C)CC[N+]1(C)Cc2c(Cl)c(Cl)c(Cl)c(Cl)c2C1`, the activity, negative = cell killing in assay [1] (setting [10]) was -5.4%; in assay [1] (setting [11]), -17.9%; in assay [1] (setting [13]) it was -19.9%. In addition, in assay [2], the compound was called inactive.
The like results for `Cc1c(NC(C)C)c(=O)n(-c2ccccc2)n1C` were, in that order, 0.947%, -9.1%, -2.3% and “inactive”.
Turning to `FC(F)(F)C(Cl)Br` (centres undefined), the activity, negative = cell killing in assay [1] (setting [10]) was -5.12%; in assay [1] (setting [11]), -3.03%; in assay [1] (setting [12]) it was -22.4%; in assay [1] (setting [13]), -0.139%. Moreover, the result in assay [2] and in assay [4] was inactive. Moreover, the max response in assay [3] was 3.38%.
